In the library only some 1.4% were active in any assay of this set; here they are far more common.
TCR activator – activates T cell receptor signaling; AID 504894; primary human leukocytes, anti-CD3, IL-2 HTRF, 48 h; Potency, µM (series often up to 9.22 µM), for the others: top-dose activation of IL-2 secretion, most hits filed as activators; 330,000 tested, under 10 active; also: % of control where 0% means no effect
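TCR engagement came from a-CD3 beads alone, with compounds added to primary human leukocytes for 48 hr. Secreted IL-2 bridged europium cryptate- and d2-labelled anti-IL-2 antibodies, giving FRET emission at 665nm after 320nm excitation.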
BRCA1 expr up – BRCA1 expression activation; MCF7-BRCA1-FFLuc reporter, luminescence, 48 h; response scale: scaled: vehicle 0%, 10 µM genistein 100%; Potency, µM (doses to about 46.1 µM), without a hit: at the highest dose activation, hits mostly activators; 380,000 compounds, 1.1% hits; also: potency is read from the fitted curve at half-maximal effect; nearly all actives have a fitted effect of over 80% in size
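MCF7-BRCA1-FFLuc cells, 2000/well in phenol-red-free MEM, attached 2 h then treated 48 h at 37 C. Luciferase luminescence read 15 min after reagent; normalized to genistein maximum activation (10microM) and DMSO, concentration-response fitted.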
p53 reactivator – mutant p53 re-activation in reporter cells. H1299 p53-A138V BP100-luciferase reporter, luminescence, 24 h. Potency, µM (highest dose often 92.2 µM), for the others: top-dose activity change, positive = activation, hits mostly activators. 320,000 compounds, 0.063% hits; also: potency is read from the fitted curve at half-maximal effect; % of control where 0% means no effect; nearly all actives have a fitted effect of over 45% in size
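H1299 (p53-null), stable ts p53-A138V + BP100-Luc; 1000 cells/well, Opti-MEM/10% FBS; cpd 4 pt, 1:5; 24 h, 37 deg C, 5% CO2; detection reagent 10 min RT; luminescence.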
IL2 activator – activators of IL-2; 360,000 compounds, 0.065% hits; activation, % (series mostly up to about 46 µM); IL-2 activation reporter assay, cell-based qHTS; stimulated with anti-CD3/CD4/CD28 beads; in transgenic mouse T cells; in the data active = activation above about 50%; inconclusive = mostly about 30% to 49%; also: 0% is about no effect
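Readout: EGFP and DsRed signals by fluorescent plate cytometry. Unstimulated transgenic mouse T cells received compound 60 min before antibody-bead stimulation, then incubated 18 h at 37 degrees C.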
uPA surface inh – inhibitors of cell surface uPA generation; Potency, µM (titrated, usually from 38.3 µM), for the others: top-dose activity change, negative = inhibition, hits mostly inhibitors; cell surface uPA generation assay, qHTS; 330,000 compounds, 0.31% hits; active = well fitted inhibition curve with a large enough effect; inconclusive = small, poorly fitted or top-dose-only effect; inactive = no such curve, though single readings can be large or run the other way; tested in mouse RAW 264.7 cells; also: potency is read from the fitted curve at half-maximal effect; % is scaled to controls: 0 for no effect and ±100 for the full control effect; nearly all actives have a fitted effect of over 55% in size
Starred values were filed as active, the others as inactive; u = inconclusive; x = not tested or not shown; [ ] = remark or other dose. Unless noted, calls follow the shape of the dose curve; as a rule, active = well fitted curve in the direction sought with a large enough effect; inconclusive = small, poorly fitted or top-dose-only effect, or another doubt; inactive = no such curve, though single readings can be large; an effect the other way counts as inactive or inconclusive.

SMILES	TCR activator	BRCA1 expr up	p53 reactivator	IL2 activator	uPA surface inh
CCn1cc(C(=O)NCCc2ccc(Cl)cc2)c(=O)c2cc(S(=O)(=O)N3CCOCC3)ccc21	x	13%	x	x	x
O=C(c1ccc2c3n(nc2c1)-c1ccccc1CO3)N1CCCCC1	13%	u	-11%	0	4.5µM*
Cc1nc2sc(C(N)=O)c(N)c2c(C)c1CC(=O)c1ccccc1	0%	11µM*	-2%	-1	0%
COc1cccc(C(=O)COC(=O)c2cccs2)c1	-10%	u	12%	-1	-1%
COc1cccc(-c2ccnc3c(-c4ccc(F)cc4)c(C)nn23)c1	x	0%	x	x	x
CCSc1nc2c(cnn2-c2ccccc2)c(=O)n1N	4%	5µM*	5%	0	-5%
CC(=O)CSc1nc2ccccc2s1	x	13µM*	24%	-2	3%
CC(=O)c1ccc(N2CCN(c3ncccn3)CC2)cc1	-4%	10µM*	u	1	-1%
COCCNC(=O)c1ccc2c3n(nc2c1)-c1ccc(C)cc1CO3	-3%	10%	3%	0	u
CCOc1ccc(N(CC(=O)Nc2ccccc2OC)S(C)(=O)=O)cc1	-2%	-26%	x	0	u
CCOC(=O)c1ccc(-c2ccc(/C=N/NC(=O)Cc3nnc(N)s3)o2)cc1	-2%	2.2µM*	10%	1	-2%
CC(C)(C)n1ncc2c(=O)n(CC(=O)c3ccccc3)cnc21	7%[46.1 µM]	13µM*	u	1	-4%
CN(C=O)c1ccc(CSc2ccccc2)cc1	1%	8.9µM*	x	-1	1%
Cc1ccc2oc(C(=O)N3CCCCCC3)c(C)c2c1	-4%	5.6µM*	19%	-2	-1%
Cc1cc(C)cc(OC(=O)CCN2C(=O)c3ccccc3C2=O)c1	2%[46.1 µM]	4%	-7%	-2	-8%
Cc1cccc(-c2noc(CN(C(=O)COc3ccc(Br)cc3C)C(C)C)n2)c1	x	-2%	x	x	x
CCSc1nnc(NC(=O)c2cc3c(s2)CCCC3)s1	x	7.9µM*	24%	-1	x
COc1ccc(-c2csc3ncnc(N4CCN(c5cccc(OC)c5)CC4)c23)cc1	2%	-11%	-14%	-5	4%
Cc1ccc2cc(CCNC(=O)c3ccco3)c(=O)[nH]c2c1	10%[46.1 µM]	13µM*	u	1	-9%
O=C(/C=C/c1ccc2c(c1)OCO2)c1ccc[nH]1	2%[46.1 µM]	7.9µM*	u	-5	-2%
CC1CCc2nc(/C(C#N)=C/c3ccncc3)sc2C1 (centres undefined)	-2%	11µM*	3%	-2	-3%
O=[N+]([O-])c1cnc(Sc2ccncn2)s1	6%	-97%	-15%	-1	2.8µM*
Cn1c(SCc2ccc(F)cc2)nnc1-c1cccs1	-6%	4.5µM*	14%	-2	x
COC(=O)c1ccc(COC(=O)c2ccc(SC)cc2OC)cc1	-2%[46.1 µM]	8.9µM*	u	-1	8%
COc1cccc(-c2nn(Cc3ccccc3)cc2CO)c1	11%	13µM*	23%	-3	3%
SMILES	TCR activator	BRCA1 expr up	p53 reactivator	IL2 activator	uPA surface inh
CC(=O)Nc1ccc(NC(=O)C2CCN(S(=O)(=O)c3ccc4c(c3)CCCC(=O)N4)CC2)cc1	x	8%	x	x	x
Oc1ccc(N=Nc2ccccc2)cc1	1%	8.9µM*	u	-2	14%
CC1(C)CC(=O)C=C(c2ccc(-c3ccccc3)cc2)C1	-1%	10µM*	u	0	-15%
Cc1cccc(-c2nc(C)c(CCNC(=O)C(=O)Nc3ccc(C)c(C)c3)s2)c1	x	18%	x	x	x
CCOC(=O)c1c(NC(=O)/C=C/c2ccc(OCC)cc2)sc(C(C)=O)c1C	x	31%	x	x	x
Cc1nnc(NC(=O)c2oc3ccccc3c2C)s1	-2%	32%	u	-2	-10%
CC(=O)N1CC=CC1(C)C(=O)NCc1cc(F)cc(C(F)(F)F)c1 (centres undefined)	11%	8%	-3%	0	6%
O=C(NC(=S)NCCO)c1sc2ccccc2c1Cl	-7%	11µM*	4%	2	-14%
Cc1ccc(NC(=O)[C@@H](c2ccccc2)N2Cc3ccccc3C2=O)cc1F	x	-21%	x	x	x
O=C(Cc1cccs1)NCCS(=O)(=O)N1CCN(c2ccccc2F)CC1	3%	-42%	-3%	-1	3.2µM*
CC(=O)Nc1ccc(C(=O)COC(=O)C2CC2C)c(F)c1 (centres undefined)	-3%	6.3µM*	u	0	-4%
COc1ccc(-c2nnc3ccc(SC(C)C)nn23)cc1OC	x	-47%	x	x	x
CC(=O)Nc1ccc(C(=O)COC(=O)c2cccs2)c(F)c1	-2%	14µM*	u	1	4%
Cc1ccc(-c2cnc3cccnn23)cc1F	x	20%	x	-1	x
CCN1CCN(CCCNC(=O)c2cc3cc4ccc(OC)cc4nc3o2)CC1	-3%	25%	4%	0	-8%
COc1ccc(CNC(=O)c2ccc3c(c2)N(Cc2cc(C)ccc2C)C(=O)CS3)cc1	x	8%	x	x	x
CCCN1CNc2c(c(=O)[nH]c(=S)n2CCc2cc(OC)cc(OC)c2)C1	x	0%	x	x	x
Cc1cccc(N2CCN(C(=O)Cn3ncc4c3-c3cc(C)ccc3OC4)CC2C)c1 (centres undefined)	x	-18%	x	x	x
COc1ccc(OC)c(NC(=O)c2c(N3CCCC3=O)c3cc(OC)ccc3n2C)c1	x	-6%	x	x	x
O=C(CCSc1ccc(Cl)cc1)N1CCCCCC1	-4%	13µM*	u	-1	2%
CCN(CC)c1ccc(-c2nc(-c3ccco3)no2)cc1[N+](=O)[O-]	x	0%	x	x	x
COc1ccccc1N1CCN(S(=O)(=O)CCNC(=O)c2cc(OC)c(OC)c(OC)c2)CC1	1%	-42%	-6%	1	13µM*
O=C(Nc1nc2ccccc2s1)c1c(F)cccc1Cl	x	10µM*	x	0	-1%
O=C(Nc1ccc(F)c(Cl)c1)N1CCCCCC1	-3%	8.9µM*	4%	-1	-1%
Cc1ccc(-n2ncc(C(=O)NCCc3c[nH]c4ccccc34)c2C2CCN(C(=O)OC(C)(C)C)CC2)cc1C	x	-77%	x	x	x
Cc1ccsc1/C=C(\CC(=O)O)c1nc2ccccc2o1	0%	7.9µM*	12%	-2	-3%
Cc1ccc(NC(=O)CCC(=O)c2cccs2)c(O)c1	-1%	11µM*	17%	0	-1%

Source: PubChem BioAssay (National Center for Advancing Translational Sciences (NCATS))
